Measured values published in PubChem BioAssay (NCATS).
Inconclusive results are not listed. Where a call stands in place of a potency, no number is given. Activity calls are given as the source filed them. Calls follow the shape of the dose curve; as a rule, active = well fitted inhibition curve with a large enough effect; inconclusive = small, poorly fitted or top-dose-only effect; inactive = flat fitted curve, though single readings scatter.

What follows are compounds tested against Calcium and integrin-binding protein 1 (Homo sapiens) (UniProt Q99828) (assay: Primary qHTS for Identification of Calcium Integrin Binding Protein 1 (CIB1) Competitor (AID 1508620;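 also: GST tagged CIB1 binding a fluorescein labelled alphaIIb integrin peptide tracer; top concentration of the series differs between compounds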)). Settings: CIB1-GST / FITC-alphaIIb peptide fluorescence polarization; series mostly up to 57.7 µM.
Sequence of Calcium and integrin-binding protein 1 (Homo sapiens) (Q99828 whole entry, looked up): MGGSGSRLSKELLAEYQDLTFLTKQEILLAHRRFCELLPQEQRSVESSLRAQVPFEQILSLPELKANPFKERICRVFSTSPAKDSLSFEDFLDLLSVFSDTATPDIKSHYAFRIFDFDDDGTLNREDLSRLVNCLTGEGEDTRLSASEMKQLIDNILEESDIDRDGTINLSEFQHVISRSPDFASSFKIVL
How it was run: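 CIB1-GST (1 uM final) and compound incubated 15 min at room temperature before adding FITC-alphaIIb peptide tracer (100 nM final). Competition for binding read by fluorescence polarization (ex 480, em 540) after another 15 min at room temperature.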
With CC(C)=CCC/C(C)=C/CC/C(C)=C/CC[C@]1(C)CCc2cc(O)cc(C)c2O1 the Potency was “inactive”.
With OC[C@H]1O[C@@H](Oc2cc(O)cc(/C=C/c3ccc(O)cc3)c2)[C@H](O)[C@@H](O)[C@@H]1O the Potency was “inactive”.
For CC1(C)C[C@H]2C3=CCC4[C@@]5(C)CC[C@H](O[C@H]6O[C@H](C(=O)O)[C@@H](O)[C@H](O)[C@H]6O[C@H]6O[C@H](CO)[C@@H](O)[C@H](O)[C@H]6O[C@@H]6O[C@H](CO)[C@@H](O)[C@H](O)[C@H]6O)[C@](C)(CO)C5CC[C@@]4(C)[C@]3(C)CC[C@@]2(C)[C@H](O[C@@H]2OC[C@H](O)[C@H](OC3O[C@H](CO)[C@@H](O)[C@H](O)[C@H]3O)[C@H]2O)[C@@H]1O (stereo partly drawn), the activity change, negative = inhibition was -7.85% [at 12.4 µM] (inactive).
With CC(=O)O[C@H]1C[C@@H]2[C@]3(CC[C@]4(C)[C@@H](C5(C)CCC(C(C)(C)O)O5)[C@@H](O)C[C@@]24C)C[C@@]32CC[C@H](O[C@@H]3OC[C@@H](O)[C@H](O)[C@H]3O)C(C)(C)[C@H]12 (stereo partly drawn) the Potency was “inactive”.
In the case of O=C(c1ccc(NS(=O)(=O)c2cccc3cccnc23)cc1)N1CCN(CC2CC2)CC1, the Potency is reported as “inactive”.
In the case of CCOC(=O)[C@H](CCc1ccccc1)N[C@@H](C)C(=O)N1C2CCCCC2C[C@H]1C(=O)O (stereo partly drawn), the Potency is reported as “inactive”.
With CC(C)(C)c1cc(CN2CCN(CC(O)c3ccc(Cl)cc3)CC2)cc(C(C)(C)C)c1O (stereo not drawn) the Potency was “inactive”.
For C[C@@H]1O[C@@H](OC[C@H]2O[C@@H](OCC3CCC4CC3C4(C)C)[C@H](O)[C@@H](O)[C@@H]2O)[C@H](O)[C@H](O)[C@H]1O (stereo partly drawn), the Potency was “inactive”.
